The full list was thinned out, with hits kept by preference.
KDM5B inh – blocks human KDM5B histone demethylase activity; KDM5B demethylase, FDH-coupled NADH fluorescence (FDH is formaldehyde dehydrogenase); Potency, µM (series often up to 57.7 µM), hits mostly inhibitors; AID 1347165; Q9UGL1; actives 2.6% (n = 220,000); active means well fitted inhibition curve with a large enough effect; further: nearly all actives have a fitted effect of over 70% in size
Target sequence (Q9UGL1 whole entry, looked up): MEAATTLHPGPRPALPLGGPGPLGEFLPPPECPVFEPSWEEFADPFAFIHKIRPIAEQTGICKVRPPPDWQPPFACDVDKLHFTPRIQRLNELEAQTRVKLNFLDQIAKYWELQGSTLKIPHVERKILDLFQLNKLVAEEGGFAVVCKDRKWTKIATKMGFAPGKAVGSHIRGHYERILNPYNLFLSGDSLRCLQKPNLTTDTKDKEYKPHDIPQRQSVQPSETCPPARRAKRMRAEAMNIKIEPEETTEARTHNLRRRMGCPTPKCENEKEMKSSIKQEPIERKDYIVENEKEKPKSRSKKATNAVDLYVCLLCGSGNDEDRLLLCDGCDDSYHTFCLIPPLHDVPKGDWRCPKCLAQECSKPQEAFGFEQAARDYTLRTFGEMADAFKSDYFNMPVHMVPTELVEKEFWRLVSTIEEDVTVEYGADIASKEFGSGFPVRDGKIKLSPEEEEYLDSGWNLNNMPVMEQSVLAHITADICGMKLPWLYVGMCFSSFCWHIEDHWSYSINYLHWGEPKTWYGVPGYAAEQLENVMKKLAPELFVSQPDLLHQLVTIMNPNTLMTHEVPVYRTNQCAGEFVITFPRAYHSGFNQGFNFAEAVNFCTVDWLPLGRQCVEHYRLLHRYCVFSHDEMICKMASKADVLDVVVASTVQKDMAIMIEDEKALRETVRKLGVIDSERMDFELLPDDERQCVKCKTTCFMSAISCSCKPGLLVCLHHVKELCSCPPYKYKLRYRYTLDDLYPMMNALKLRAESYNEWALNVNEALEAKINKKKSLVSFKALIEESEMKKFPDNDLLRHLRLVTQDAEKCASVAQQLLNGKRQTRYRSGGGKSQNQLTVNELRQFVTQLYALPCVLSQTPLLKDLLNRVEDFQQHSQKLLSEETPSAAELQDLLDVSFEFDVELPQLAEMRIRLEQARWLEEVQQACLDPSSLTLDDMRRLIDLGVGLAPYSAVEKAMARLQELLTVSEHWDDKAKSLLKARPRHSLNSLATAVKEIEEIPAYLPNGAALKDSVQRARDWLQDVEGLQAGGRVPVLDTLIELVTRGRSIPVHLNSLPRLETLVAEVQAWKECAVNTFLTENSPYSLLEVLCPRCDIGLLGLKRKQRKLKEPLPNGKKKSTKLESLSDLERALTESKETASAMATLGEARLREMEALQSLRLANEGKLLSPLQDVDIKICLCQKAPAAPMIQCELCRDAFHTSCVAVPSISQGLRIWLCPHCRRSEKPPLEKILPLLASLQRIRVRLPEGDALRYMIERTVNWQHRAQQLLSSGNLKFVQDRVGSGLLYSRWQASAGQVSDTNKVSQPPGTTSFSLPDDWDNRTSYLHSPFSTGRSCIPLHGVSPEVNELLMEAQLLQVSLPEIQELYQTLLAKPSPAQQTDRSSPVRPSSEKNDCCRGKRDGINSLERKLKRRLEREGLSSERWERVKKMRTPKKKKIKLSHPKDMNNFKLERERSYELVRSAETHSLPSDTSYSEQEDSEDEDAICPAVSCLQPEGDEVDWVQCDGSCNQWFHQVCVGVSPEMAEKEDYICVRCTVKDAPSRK
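KDM5BΔAP (200 nM final) in 50 mM HEPES pH 7.5, 0.01% Tween-20 was preincubated 10 min at RT with compound over a concentration range. Substrate mix (H3K4me3 12.5 µM, α-KG 25 µM, Fe²⁺, ascorbate, NAD⁺, FDH) was added, and NADH fluorescence change over 30 min gave dose-response curves.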
Hits are given with their value; n = inactive.

SMILES	KDM5B inh
Cc1ccc(-c2ccc3nnc(CNC(=O)c4cccc5[nH]ccc45)n3n2)cc1C	35µM
COc1ccc(C2C(C(C)=O)=C(O)C(=O)N2c2ccc(C)cc2)cc1 (stereo not given)	n
CS(=O)(=O)N1CCC(C2CCN(C(=O)COc3ccccc3)C2)CC1 (stereo not given)	n
CCCc1noc(-c2ccn3c(CNC(=O)c4ccccc4OC)nnc3c2)n1	3.2µM
O=S(=O)(Nc1nc2ccccc2nc1NCc1ccccc1Cl)c1ccc(F)cc1	n
CCCN1CCN(C(=O)Cn2c(C)ccc(NC(=O)Nc3ccccc3)c2=O)CC1	25µM
COc1ccc(C(=O)COc2ccc(C#N)cc2OC)cc1Br	n
Cc1cc(N2CCC(NCc3cc(C)nn3C)CC2)nc(-c2ccccc2)n1	n
CSCc1ccc(C(=O)N2CCCC(c3nccn3CC3CC3)C2)o1 (stereo not given)	n
COc1cccc(NC(=O)CN2C(=O)NC3(CCOCC3)C2=O)c1	n
CCCN(CCC)Cc1ccc(C(=O)NCc2c(C)noc2C)cc1	28µM
Cc1c(CCO)c(=O)[nH]n1S(=O)(=O)c1cccc(C(F)(F)F)c1	n
Cc1c(C)n(CCCN(C)C)c2ncn3nc(COc4ccc(C(C)(C)C)cc4)nc3c12	n
C#CCOc1c(Cl)cc(/C=C/C(=O)c2ccc(OCC(=O)O)cc2)cc1OC	n
CC(=O)Nc1c(-c2ccc(C)cc2)c(C)nn1-c1ccc(C(=O)NCc2ccco2)cc1	n
O=C(c1ccc2[nH]ccc2c1)N1CCC(Cn2cc(C3CCCC3)nn2)CC1	n
CC(C)CNc1ccc2c(n1)C(C)(C(=O)Nc1ccncc1)CN(Cc1ccccc1)C2 (stereo not given)	n
COc1ccc(C(=O)NCC2CCCCC(=O)N2)cn1 (stereo not given)	n
COc1ccc(Cc2nc3nccc(-c4ccc(F)cc4)n3n2)cc1	n
CCCNC(=O)CCc1cc2cc(OC)ccc2[nH]c1=O	32µM
CCCc1nc2sc3c(=O)[nH]cnc3c2c2c1CCCC2	n
COc1cccc(CNC(=O)C2CN(c3cccc(OC)c3)C(=O)N2)c1 (stereo not given)	n
Cc1cc(C[C@@H]2COC[C@@H]2NC(=O)CCn2cnc3ccccc32)on1	n
Cc1ccc(CCNC(=O)c2ccc3c(=O)n(-c4ccc(C)cc4)c(=O)[nH]c3c2)cc1	n
CS(=O)(=O)c1cnc(NC2CCCC2)nc1C1CCCNC1 (stereo not given)	n
SMILES	KDM5B inh
COc1ccc2[nH]c3c(c2c1)CCNC31CCN(C(=O)C(C)(C)C)CC1	25µM
O=C(CC(c1ccccc1)c1ccccc1F)NCc1cccnc1 (stereo not given)	n
O=C(NCC1CCCO1)c1ccnc(-c2nnc3ccc(Nc4ccccc4)nn23)c1 (stereo not given)	n
O=C(NCc1ccccc1)N1CCC(Cc2nc(C3CC3)n[nH]2)C1 (stereo not given)	n
CC1CCCN(Cc2c(O)ccc3c(=O)c(Oc4ccccc4Cl)c(C(F)(F)F)oc23)C1 (stereo not given)	n
Cc1ccc(C23CC4CC(CC(C(=O)N(C)C)(C4)C2)C3)cc1	n
Cc1ccc(-n2cccc2CC(=O)NCc2ccc3c(c2)OCO3)cc1	n
O=C(CN(Cc1ccc(Cl)cc1)C(=O)CN1C(=O)COc2ccccc21)NC1CCCC1	n
COCCN(C)C(=O)C(C)(C)Oc1nn(Cc2cccnc2)c2ccc(COC)cc12	n
COCCn1cnnc1C(C)NC(=O)CCc1nc(-c2ccccc2OC)no1 (stereo not given)	n
Cc1ccccc1CN1CCc2nc(C(=O)N3CCOCC3)oc2CC1	n
O=C(CSc1ccc2nnc(CCNC(=O)c3ccccc3)n2n1)Nc1ccccc1	n
Cc1cccc(Cn2c(Cc3ccccc3)nc3ccccc32)c1	n
Cc1ccc(CC(=O)NC2CCN(c3cc(C(F)(F)F)ncn3)CC2)cc1	n
CC(C)C(=O)N1CCN(c2ccccc2NC(=S)NC(=O)c2ccco2)CC1	n
Cc1ccc(CCNC(=O)c2cc3c(N4CCCC4)nc(C)cn3n2)cc1	n
CC(=O)N1CCC(C2CCN(S(=O)(=O)c3cccnc3)C2)CC1 (stereo not given)	n
O=C(Nc1ccccc1)N1C[C@@H]2C[C@H](C1)c1ccc(-c3cccc(C(F)(F)F)c3)c(=O)n1C2	32µM
N#Cc1cccc(-c2cn3c(n2)N(C(=O)c2cccs2)CCC3)c1	28µM
O=C(NC1CCCCCC1)C1CCN(c2cc(C(F)(F)F)ncn2)CC1	n
COc1cc2c(cc1OC)C(C[C@H]1CN(C(=O)Cc3cccs3)CC[C@H]1CC(=O)O)=NCC2	28µM
COC(=O)c1nc(NC(=O)Cn2nc3c(cc2=O)CCCCC3)sc1C(C)C	n
COc1ccc(-c2nc(C)nc3c2CCN(Cc2ccc(F)cc2)CC3)cc1	n
O=C(Nc1cccc(-n2cccn2)c1)C1CCCN(Cc2cccc(F)c2F)C1 (stereo not given)	n
COC[C@@H]1CN(C(=O)CN2CCOCC2)C[C@H]1c1ccncc1	n
SMILES	KDM5B inh
COc1cccc(C2CNC(=O)c3nc(-c4ccc(C(=O)N(C)C)o4)[nH]c3C2)c1 (stereo not given)	28µM
O=C(NC1CCc2ccccc21)c1ccc2ccccc2n1 (stereo not given)	n
O=C(NCCOc1ccccc1)c1cc(COc2ccccc2)[nH]n1	n
Cc1ccc(C)c(C(=O)c2ccccc2)c1	n
Cc1ccc(-c2noc([C@@H]3Cc4nc[nH]c4CN3Cc3ccc(C(=O)O)cc3)n2)cc1	35µM
COCCNC(=O)c1cc(-c2ccccc2C(F)(F)F)nc2onc(C3CCCN3)c12 (stereo not given)	n
Cc1cc(=O)n(CC(=O)Nc2ccc(Br)cc2F)c(N2CCc3ccccc3C2)n1	14µM
Cc1cc(=O)n(CC(=O)Nc2ccc(Br)cc2F)c(N2CCC(C)CC2)n1	n
CCC1=C(C(=O)OC)C(c2cccc(F)c2)N2C(CC(=O)NCc3cccc(F)c3)=CSC2=N1 (stereo not given)	n
CC1(C)CCc2c(cc(OCC(=O)c3ccccc3)c3c(-c4ccccc4)cc(=O)oc23)O1	n
CN(Cc1cccc2ccccc12)C(=O)Cc1cn(C)c2ccccc12	n
O=C(CCc1nnc2ccc(NCc3ccc(Cl)cc3)nn12)NCc1ccc(Cl)cc1	n
O=C(NC(C1CC1)C1CC1)c1ccccc1F	n
Cc1ccc(NC(=O)[C@H](Cc2ccccc2)N2Cc3ccccc3C2=O)cc1F	n
O=C1NCCCCCN(C(=O)Cc2ccccc2)[C@H]2CCC[C@@H]12	n
O=C(O)C(NCc1ccco1)c1c[nH]c2ccccc12 (stereo not given)	n
O[C@H]1[C@H](NCc2cccc(C(F)(F)F)c2)[C@@H](c2ccc(N3CCOCC3)nc2)C[C@H]1O	32µM
Cn1nc(C(=O)NCc2ccc(S(N)(=O)=O)cc2)c2ccccc2c1=O	n
COc1ccc(CCC(=O)N2CCC(c3n[nH]c(=O)n3Cc3ccc(F)cc3)CC2)cc1	n
CCCCOc1cccc(C(=O)N(Cc2ccc(Br)o2)C2CCS(=O)(=O)C2)c1 (stereo not given)	n
CCc1n[nH]c(CC2CCN(C(=O)C3(c4ccccc4)CC3)CC2)n1	n
CCC1CCCCN1C(=O)Cn1nc2cc(C)nc(N3CCc4ccccc4C3)n2c1=O (stereo not given)	n
CCCc1noc(-c2ccn3c(CNC(=O)Cc4ccccc4OC)nnc3c2)n1	18µM
Cc1ccc(SC(C)C(=O)NC2CC2)cc1 (stereo not given)	n
COc1ccccc1N1CCN(c2ncc3c(n2)CCN(Cc2ccccc2C)C3)CC1	n
